# This is a sample that favours compounds with a hit; in the whole collection about 4% have one here.
# NLRP3 yeast inh: NALP3 inhibition in yeast; Yeast reconstituted NLRP3/ASC/caspase-1, beta-gal luminescence, 24 h; inhibition, % at 10 µM; 330,000 compounds, 0.39% hits; AID 2825;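 active = inhibition of 50% or more; inactive = inhibition below 50%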;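 note: plate controls were induced DMSO wells for no effect and uninduced yeast grown without galactose for full effect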
# NALP1 yeast inh: inhibitors of NALP1 inflammasome in yeast. AID 2071. 280,000 compounds, 0.61% hits. S. cerevisiae NALP1/ASC/caspase-1 growth, X-gal OD620, 72 h. inhibition, % at 10 µM; in the data active = inhibition mostly above about 24%, no sharp cut-off; inactive = mostly below about 32%
# tim23-1 inh: inhibits growth of tim23-1 mutant yeast; S. cerevisiae tim23-1 growth, BacTiter-Glo luminescence, 24 h; inhibition, % at 20 µM; 330,000 compounds, 1.3% hits;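 active = growth inhibition of the mutant yeast at or above 50%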;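 note: temperature-sensitive mutant grown at 25 °C; plate controls were DMSO-treated mutant yeast for no effect and medium wells lacking yeast for full effect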
# tim10-1 inh: inhibits growth of tim10-1 mutant yeast; S. cerevisiae tim10-1 ts strain growth, BacTiter-Glo, 24 h; inhibition, % at 20 µM; 330,000 compounds, 2.2% hits; AID 463190;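 active = inhibition of at least 40%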;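 note: mutant grown at 25 °C; 0% = DMSO wells with yeast and 100% = wells holding no yeast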
# TIM10 inh: TIM10 yeast growth inhibition; S. cerevisiae TIM10 strain growth, BacTiter-Glo luminescence, 24 h; inhibition, % at 10 µM; 330,000 compounds, 1.4% hits;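 active = inhibition of 40% or more at the single tested concentration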;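 note: wild-type TIM10 isogenic control strain grown at permissive 25 °C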
# tim10-1 confirm: confirmation of tim10-1 mutant yeast growth inhibitors; shares compounds with tim10-1 inh; S. cerevisiae tim10-1 ts strain growth, BacTiter-Glo, 24 h; inhibition, % at 20 µM; 7,400 compounds, 56% hits;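 active = inhibition of yeast growth at or above a set limit in either of two repeat tests at 20 µM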;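 note: tim10-1 mutant grown at permissive 25 °C to find synthetic lethal compounds; 0% = DMSO yeast wells and 100% = medium wells without yeast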
# Active calls of the source: *; · = no result shown.
SMILES,NLRP3 yeast inh,NALP1 yeast inh,tim23-1 inh,tim10-1 inh,TIM10 inh,tim10-1 confirm
CCCN(C(=O)CCOc1ccc(C(C)(C)C)cc1)c1c(N)n(Cc2ccccc2)c(=O)[nH]c1=O,8.3,·,-11.2,-0.3,-4.2,·
Cc1ccc(S(=O)(=O)/N=C2\C=C(Nc3cccc(C(=O)O)c3)C(=O)c3ccccc32)c(C)c1,28.2,-11.4,35.2,43.7*,7.4,22.0
O=c1c2c(n3cnnc3n1-c1ccccc1)-c1ccccc1CC21CCCC1,12.0,13.9,42.7,38.8,37.5,·
CS(=O)(=O)Nc1ccccc1C(=O)NCCSc1ccc(Cl)cc1,19.4,23.1,25.7,4.5,10.3,·
Cc1ccccc1S(=O)(=O)c1c(C)cc(C)n(CC(C)C)c1=O,-14.2,-4.4,20.2,48.0*,30.5,25.1
CCNc1ccc(Br)cc(C(=O)/C=C/c2c(Cl)cccc2Cl)c1=O,15.9,58.7,33.0,54.7*,38.9,48.6*
FC(F)(F)Oc1ccc(Nc2nc(N3CCOCC3)nc(N3CCOCC3)n2)cc1,31.2,10.9,-5.5,-9.4,-13.5,·
C=CCN1C(=O)/C(=C2\SC(N3CCOCC3)=NC2=O)c2cc(Br)ccc21,22.7,·,40.5,51.5*,29.4,8.0
CC1CCCN(S(=O)(=O)c2ccc(C(=O)Nc3nnc(-c4ccccc4Cl)o3)cc2)C1 (centres undefined),-10.4,25.2,-4.5,41.7*,22.4,6.7
O=C(Nn1c(COc2ccccc2)nc2ccccc2c1=O)C(Cl)(Cl)Cl,12.0,11.5,31.4,40.0*,28.1,32.5*
CCCN(CCC)S(=O)(=O)c1cc(Br)cc2c1N(C(=O)CC)CC2,-1.1,38.6,39.1,46.2*,26.7,34.1*
COc1ccc(C(=O)CSc2nc3ccccc3n2CC(=O)c2ccccc2)cc1,23.3,-13.5,46.1,32.8,26.3,·
O=C(c1cc(-c2ccco2)nn1-c1cccc(Cl)c1)N1CCCCC1,22.0,37.4,40.6,46.4*,15.7,26.9
CCn1c(SCC(O)c2ccccc2)nnc1-c1ccccc1 (centres undefined),20.8,34.6,12.7,26.9,5.9,·
Cc1c(C)c2ccc(Oc3ccc([N+](=O)[O-])cc3C(F)(F)F)c(C)c2oc1=O,3.2,4.7,21.9,40.3*,18.8,22.9
C/C(=N\NC(=O)c1cc2ccccc2cc1O)c1cc2ccccc2o1,5.1,1.3,20.8,0.4,3.0,·
COc1ccc(NC(=S)c2ccc3ccccc3n2)cc1,36.7,-15.3,39.7,56.3*,16.1,10.0
N/C(=N\OC(=O)Cc1ccc(Cl)cc1)c1ccncc1,-3.1,2.1,9.2,12.2,-0.6,·
COc1ccc(OC)c(S(=O)(=O)NCC(c2ccco2)N2CCc3ccccc3C2)c1 (centres undefined),11.1,·,22.3,27.2,18.2,·
CC(C)(C)NC(=O)C(c1cccs1)N(Cc1ccc(F)cc1)C(=O)c1csnn1 (centres undefined),20.9,11.8,23.2,43.4*,10.0,10.8
CCOc1ccccc1C1N=C(c2ccc(OC)cc2)CC(c2ccccc2O)N1 (centres undefined),32.9,2.1,41.7,44.3*,18.2,17.5
CC(=O)Nc1ccccc1-c1ccc(C)o1,-0.5,6.5,1.1,-1.4,5.0,·
COc1ccc2c(c1)CCC/C2=N\Nc1nc(C(=O)NN)cs1,3.0,·,28.1,41.0*,24.9,38.2*
Cc1cc(C)nc(-n2nc(C)cc2NC(=O)CN2CCCC(C)C2)n1 (centres undefined),15.2,7.8,12.9,43.7*,7.1,3.8
Cc1ccc2nc(/C(C#N)=C\c3ccc(N4CCOCC4)o3)[nH]c2c1,16.9,22.5,22.6,-10.7,14.6,·
SMILES,NLRP3 yeast inh,NALP1 yeast inh,tim23-1 inh,tim10-1 inh,TIM10 inh,tim10-1 confirm
COc1ccc(/C=C/C(=O)c2cc3c(cc2N)OCO3)cc1,9.3,8.9,45.6,11.0,22.4,·
COc1ccc(C(=O)NCc2ccc3c(c2)CCO3)cc1,29.5,11.2,-16.0,-17.0,-30.9,·
Cc1ccc(-n2ncc3c(NCc4ccc5c(c4)OCO5)ncnc32)c(C)c1,19.0,-3.2,9.3,41.4*,-10.5,1.5
Cc1nnc(SCc2ccccc2CSc2nnc(C)s2)s1,-25.1,-4.2,15.3,18.9,12.2,·
CCCc1nc([N+](=O)[O-])c(S(=O)(=O)c2ccccc2)n1CC(C)C,-9.3,11.3,31.6,50.5*,20.7,26.1
CCN(CC)CCn1c2ccccc2c2nc3ccccc3nc21,42.7,22.8,15.6,8.5,6.2,·

# Assay outcomes from PubChem.
